Cruzain inh noDet: qHTS Assay for Promiscuous and Specific Inhibitors of Cruzain (without detergent); Cruzipain (Trypanosoma cruzi), P25779; purified cruzain, Z-FR-AMC fluorescence, no detergent; Potency, µM, without a hit: max response, negative = inhibition, actives largely listed as inhibitors; 200,000 compounds, 2.3% hits; AID 1476, 2009;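 also: plate controls were enzyme without inhibitor for no effect and buffer without enzyme for full effect; nearly all actives have a fitted effect of over 40% in size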
Target sequence (P25779 123-467 limits assumed): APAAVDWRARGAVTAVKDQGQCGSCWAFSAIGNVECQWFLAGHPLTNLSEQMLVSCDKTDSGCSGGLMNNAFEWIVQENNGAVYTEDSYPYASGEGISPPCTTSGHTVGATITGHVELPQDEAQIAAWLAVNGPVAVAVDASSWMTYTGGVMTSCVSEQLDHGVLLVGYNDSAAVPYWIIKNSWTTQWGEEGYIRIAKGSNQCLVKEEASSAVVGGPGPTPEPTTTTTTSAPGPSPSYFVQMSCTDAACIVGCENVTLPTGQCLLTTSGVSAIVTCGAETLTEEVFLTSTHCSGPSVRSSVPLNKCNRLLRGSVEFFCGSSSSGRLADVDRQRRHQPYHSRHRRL
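Purified cruzain at 1.5 nM, pre-incubated 15 min with compound at room temperature in 100 mM sodium acetate pH 5.5, 5 mM DTT, 0.00005% Triton X-100. Reaction started with 2 uM Z-FR-AMC; AMC fluorescence increase over 60 s gives rate.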
Cruzain Triton: qHTS Assay for Promiscuous and Specific Inhibitors of Cruzain (with detergent). Cruzipain (Trypanosoma cruzi), P25779. AID 1478, 2009. 200,000 compounds, 0.43% hits. Potency, µM, for the others: max response, negative = inhibition, usual class: inhibitors. purified cruzain, Z-FR-AMC fluorescence, 0.01% Triton;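 also: plate controls were neutral wells for no effect and buffer without enzyme for full effect; nearly all actives have a fitted effect of over 40% in size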
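Steps: dispense cruzain (1.5 nM final) in acetate buffer pH 5.5 with DTT and 0.01% Triton X-100; pin-transfer compounds; incubate 15 min RT; add Z-FR-AMC (2 uM final); read fluorescence every 30 s, using the 60 s intensity change.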
Active calls of the source: *; ? = inconclusive. Sampled rows, rich in hits. Any-hit rate of the full collection: about 2.6%. Calls follow the shape of the dose curve; as a rule, active = well fitted curve in the direction sought with a large enough effect; inconclusive = small, poorly fitted or top-dose-only effect, or another doubt; inactive = no such curve, though single readings can be large; an effect the other way counts as inactive or inconclusive. Potency is read from the fitted curve at half-maximal effect.

SMILES | Cruzain inh noDet | Cruzain Triton
Cc1cc(C)cc(NC(=O)C2CC(=O)N(c3ccccc3)C2)c1 (stereo not given) | 1% | -3%
COc1ccc(CNC(=O)c2cc(Nc3ccc(C)cc3C)nc3ccccc23)cc1 | 9% | -10%
N#Cc1ccc(C(c2nnnn2Cc2ccccc2)N2CCCC2)cc1 (stereo not given) | 1% | 5%
COc1ccc(C(=O)Nc2cccc(-c3cc4ccccc4oc3=O)c2)cc1[N+](=O)[O-] | 10µM* | -9%
COc1ccccc1OCC(=O)Nc1oc(-c2ccccc2)c(-c2ccccc2)c1C#N | ? | 0%
Cc1ccc(S(=O)(=O)N(C)c2ccc(OCC(=O)Nc3nc(-c4ccccc4)cs3)cc2)cc1 | 7.9µM* | -1%
CCCC(=O)NC(=S)Nc1nc(-c2ccc(OC)cc2)cs1 | ? | -7%
COC(=O)CSc1nc2cc(OC)ccc2cc1C#N | -10% | -3%
O=C(/C=C/c1ccccc1)Nc1nc(-c2cccs2)ns1 | 20µM* | 0%
CCOC(=O)c1c(NC(=O)c2ccnn2C)sc(C)c1C | ? | -2%
C=CCNC(=S)N/N=C/c1ccc(-c2cc(Cl)ccc2Cl)o1 | 7.9µM* | 1%
CN(C(=O)c1ccno1)c1nnc(-c2ccccn2)s1 | 2% | 3%
CCOc1ccccc1C(=O)N(Cc1ccccc1F)C1CCS(=O)(=O)C1 (stereo not given) | -18% | -3%
O=C(/C=C\c1ccc2c(c1)OCO2)NC1CC(=O)N(c2ccc(Cl)cc2)C1 (stereo not given) | -9% | -1%
CCCCc1ccc(/C=C2/C(=O)ON=C2c2ccccc2)s1 | -6% | -15%
CCCS(=O)(=O)N1CCN(Cc2ccc([N+](=O)[O-])cc2)CC1 | 3% | 2%
COc1ccc(-c2cc(C(F)(F)F)nc(N3CCN(C)CC3)n2)cc1 | -3% | 0%
O=C(Nc1ccc2nc(-c3cccs3)[nH]c2c1)c1ccco1 | 20µM* | -22%
CCCCC[C@H](O)/C=C/[C@@H]1[C@@H](C/C=C\CCCC(=O)OC)[C@@H](O)C[C@H]1O | ? | 25µM*
Cc1cc(-c2csc(NC(=O)c3ccc(S(=O)(=O)N(C)C)cc3)n2)c(C)n1-c1ccccc1 | 16µM* | -5%
S=C(c1ccc(-c2cc(Cl)ccc2Cl)o1)N1CCOCC1 | -11% | -15%
CCc1nnc(NS(=O)(=O)c2ccc(NC(=S)NC(=O)/C=C/c3ccccc3)cc2)s1 | 1% | 25µM*
CN(c1ccc(OCC(=O)Nc2nc(-c3ccccc3)cs2)cc1)S(=O)(=O)c1ccc(F)cc1 | 7.9µM* | 0%
COc1cccc2c1C(=O)CC(c1ccccc1)O2 (stereo not given) | 3% | -2%
CCc1ccc(NS(=O)(=O)c2ccc3[nH]cc(C(=O)NCCc4ccccc4)c(=O)c3c2)cc1 | 7.9µM* | -1%
SMILES | Cruzain inh noDet | Cruzain Triton
Cc1cc(NC(=O)CSc2nc(C(C)C)nc3sc(C)c(C)c23)no1 | 11% | 1%
C=CCn1c(=O)n2ncnc2c2c3c(sc21)CCCC3 | -10% | 0%
CCSc1nnc(NC(=O)C2Cc3ccccc3CN2S(=O)(=O)CC)s1 (stereo not given) | -6% | -9%
CCC(=O)CCC(=O)c1ccc2ccccc2c1 | -7% | -4%
CCOc1cc2nc(-c3ccc(OC)c(OC)c3)nc(NCCCN3CCOCC3)c2cc1OC | -6% | -5%
CCCc1cc(=O)oc2c(CN3CCCC3)c(O)c(Cl)cc12 | ? | 32µM*
CC(C)(C)C1CCc2c(sc3nc(-c4cc5ccccc5oc4=O)[nH]c(=O)c23)C1 (stereo not given) | 21% | 1%
O=C(/C=C/c1ccco1)NC(=S)Nc1nc(-c2ccc(Cl)cc2)cs1 | 5µM* | -2%
Cc1ccc2oc(-c3cccc(NC(=S)NC(=O)/C=C/c4ccco4)c3)nc2c1 | 4µM* | -7%
CCCCOc1ccc(S(=O)(=O)Nc2ccc(NC(C)=O)cc2)cc1 | -5% | -9%
CC(C)c1ccc(-c2c(C#N)c(N)nc(SCC(=O)N3CCCCC3)c2C#N)cc1 | 25µM* | 4%
Cc1ccc(N2C(=O)C(Cl)=C(N3CCN(C)CC3)C2=O)c(C)c1 | ? | -26%
Cc1cc(NC(=O)CN2C(=O)NC3(CCCCC3)C2=O)no1 | -7% | -2%
O=C(CSc1nc(-c2ccccc2F)nc2cc(=O)[nH]n12)Nc1cccc(C(F)(F)F)c1 | ? | 2%
C=CCc1c(O)nc(SCC(=O)c2ccccc2)[nH]c1=O | -16% | -4%
Cc1cccc(CS(=O)(=O)Cc2ccc(C(=O)NC(C)c3ccccc3)o2)c1 (stereo not given) | 13% | 0%
CC(=O)Nc1cccc(OC(=O)N2CCOCC2)c1 | 3% | 2%
O=C(c1ccco1)N1CCN(c2nc(C(F)(F)F)nc3c2nnn3Cc2ccccc2)CC1 | ? | -12%
O=C(Cc1ccccc1)NN1C(=O)C2C3C=CC(C3)C2C1=O (stereo not given) | 4% | 5%
Cc1cc(=O)n2c(C(=O)Nc3ccc(C)c(C)c3)c(C(=O)Nc3ccccc3)sc2n1 | -6% | -3%
